Drawing on ChEMBL document CHEMBL4513141, “CO-ADD screening of NIH (USA) - Clinical Collection” (2021), this text covers Inhibition for 60 compounds.

Each structure is given as a SMILES string. Results with a measured potency or affinity are listed apart.

One assay has as its system Staphylococcus aureus. As to conditions: Concentration 20 uM; ASSAY_TEST Inhibition of Bacterial Growth; detection method Absorption (OD600); MEDIA CAMHB; plate type 384well; NBS; CORNING #3640; time 18 hr.
The next assay deals with Escherichia coli. As to conditions: Concentration 20 uM; ASSAY_TEST Inhibition of Bacterial Growth; detection method Absorption (OD600); MEDIA CAMHB; plate type 384well; NBS; CORNING #3640; time 18 hr.

What is called Inhibition is the change of the read-out against control, counted positive when it falls. `CC[C@]1(O)C[C@@H]2CN(CCc3c([nH]c4ccccc34)[C@@](C(=O)OC)(c3cc4c(cc3OC)N(C)[C@H]3[C@@](O)(C(N)=O)[C@H](O)[C@]5(CC)C=CCN6CC[C@]43[C@@H]65)C2)C1.O=S(=O)(O)O` [VINDESINE SULFATE]: the Inhibition with Staphylococcus aureus was determined as 2.71%; in the assay with Escherichia coli, 3.57%.
`CC(C(=O)[O-])c1ccc(CC2CCCC2=O)cc1.[Na+]` (stereo not given) [LOXOPROFEN SODIUM]: the Inhibition in the assay with Staphylococcus aureus is 9.06%; in the assay with Escherichia coli, -0.84%.
As to `CC(=O)[C@H]1CC[C@H]2[C@@H]3C[C@H](C)C4=CC(=O)CC[C@]4(C)[C@H]3[C@@H](O)C[C@]12C` [MEDRYSONE], the Inhibition is 2.89% in the assay with Staphylococcus aureus and 2.65% in the assay with Escherichia coli.
Consider `COc1ccccc1OCC(O)COC(N)=O` (stereo not given) [METHOCARBAMOL], for which the values for the Inhibition with Staphylococcus aureus and in the assay on Escherichia coli were 12.79% and -0.64%, respectively.
On to `CC(=O)Nc1nnc(S(N)(=O)=O)s1` [ACETAZOLAMIDE], for which the Inhibition was 15.7% with Staphylococcus aureus and -1.89% in the assay with Escherichia coli.
The like results for `CCCC(CCC)C(=O)O` [VALPROIC ACID] were, in that order, 9.7% and -0.41%.
With `N=c1cc(N2CCCCC2)nc(N)n1O`, the Inhibition in the assay on Staphylococcus aureus is on record as 14.68%; in the assay with Escherichia coli it was -3.43%.
For `CN1CCC(=C2c3ccccc3CC(=O)c3sccc32)CC1.O=C(O)/C=C/C(=O)O` [KETOTIFEN FUMARATE], the Inhibition was determined as 6.88% in the assay with Staphylococcus aureus and 3.55% in the assay with Escherichia coli.
Taken in the same sequence, the figures for `CCCCc1nc(Cl)c(CO)n1Cc1ccc(-c2ccccc2-c2nnn[n-]2)cc1.[K+]` [LOSARTAN POTASSIUM] were -19.73% and 5.5%.
For `C[C@@H]1C[C@H]2[C@@H]3CCC4=CC(=O)C=C[C@]4(C)[C@@]3(F)[C@@H](O)C[C@]2(C)[C@H]1C(=O)CO` [DESOXIMETASONE], the Inhibition in the assay on Staphylococcus aureus worked out at 0.95%; in the assay with Escherichia coli, 7.14%.
On to `COC(=O)Nc1nc2cc(C(=O)c3ccccc3)ccc2[nH]1` [MEBENDAZOLE], for which the Inhibition is listed as 7.86% in the assay on Staphylococcus aureus and 3.86% in the assay with Escherichia coli.
In the case of `O=C1CCc2ccc(OCCCCN3CCN(c4cccc(Cl)c4Cl)CC3)cc2N1` [ARIPIPRAZOLE], the values for the Inhibition with Staphylococcus aureus and in the assay on Escherichia coli were -0.8% and 1.89%, respectively.
In the case of `O=C(CCNNC(=O)c1ccncc1)NCc1ccccc1` [NIALAMIDE], the Inhibition worked out at 16.28% in the assay on Staphylococcus aureus and 8.37% with Escherichia coli.
For the compound `CN(C)CC[C@@H](c1ccc(Cl)cc1)c1ccccn1.O=C(O)/C=C\C(=O)O` [DEXCHLORPHENIRAMINE MALEATE], the Inhibition stood at 5.99% in the assay with Staphylococcus aureus and 6.96% in the assay with Escherichia coli.
Regarding `CC(=O)OCC(=O)[C@@]1(O)CC[C@H]2[C@@H]3CCC4=CC(=O)CC[C@]4(C)[C@H]3C(=O)C[C@@]21C` [CORTISONE ACETATE], the Inhibition with Staphylococcus aureus is given as 12.24%; with Escherichia coli, 5.41%.
For `NC(=O)N1c2ccccc2C=Cc2ccccc21` [CARBAMAZEPINE], the Inhibition with Staphylococcus aureus was 10.71%; with Escherichia coli it was -3.33%.
`COc1ccc(Cl)cc1C(=O)NCCc1ccc(S(=O)(=O)NC(=O)NC2CCCCC2)cc1` [GLYBURIDE]: the Inhibition in the assay on Staphylococcus aureus was -3.01%; in the assay with Escherichia coli, -12.57%.
For `Cc1[nH]c(=O)c(C#N)cc1-c1ccncc1` [MILRINONE], the Inhibition is given as 14.68% in the assay on Staphylococcus aureus and -0.64% in the assay on Escherichia coli.
For `CNCCCC12CCC(c3ccccc31)c1ccccc12.Cl` [MAPROTILINE HYDROCHLORIDE], the Inhibition in the assay with Staphylococcus aureus is listed as 15.07%; in the assay on Escherichia coli, 6.19%.
As for `Cc1cccc(Nc2ccccc2C(=O)O)c1C` [MEFENAMIC ACID], the Inhibition in the assay with Staphylococcus aureus turned out to be 15.6%; in the assay with Escherichia coli, 6.03%.
`C[C@@H]1CN(CCCn2c3ccccc3c3ccccc32)C[C@H](C)N1.Cl.O`: the figures for the Inhibition in the assay on Staphylococcus aureus and in the assay on Escherichia coli were 5.93% and 5.61%, respectively.
Taken in the same sequence, the figures for `CC1=C(/C=C/C(C)=C/C=C/C(C)=C/C(=O)O)C(C)(C)CCC1` [TRETINOIN] were 13.92% and 7.4%.
The like results for `CC(C)NCC(O)c1cc(O)cc(O)c1` (stereo not given) [METAPROTERENOL] were, in that order, -6.69% and -6.08%.
The like results for `NC(Cc1cc(I)c(Oc2ccc(O)c(I)c2)c(I)c1)C(=O)O` (stereo not given) [RATHYRONINE] were, in that order, 11.14% and 4.17%.
`Cl.O.O=C(c1ccc(F)cc1)C1CCN(CCn2c(=S)[nH]c3ccccc3c2=O)CC1`: the Inhibition was 2.33% with Staphylococcus aureus and 1.4% in the assay on Escherichia coli.
Take `CCCOc1ccc(C(=O)OCCN(CC)CC)cc1N.Cl` [PROPARACAINE HYDROCHLORIDE]: the Inhibition in the assay with Staphylococcus aureus is -1.38%; in the assay on Escherichia coli, 2.71%.
The like results for `NS(=O)(=O)c1cc2c(cc1Cl)N=CNS2(=O)=O` [CHLOROTHIAZIDE] were, in that order, 7.87% and -2.82%.
With `CC(C)C[C@H](NC(=O)[C@@H](O)[C@H](N)Cc1ccccc1)C(=O)O` [UBENIMEX], the values for the Inhibition in the assay on Staphylococcus aureus and in the assay on Escherichia coli were 8.9% and -1.57%, respectively.
Turning to `CN1CCN(C2=Nc3cc(F)ccc3Cc3ccccc32)CC1` [FLUPERLAPINE], the Inhibition came out at 14.37% in the assay on Staphylococcus aureus and 3.9% in the assay on Escherichia coli.
The like results for `CC(=CCC1=C(C)C(=O)c2ccccc2C1=O)CCCC(C)CCCC(C)CCCC(C)C` (stereo not given) were, in that order, 7.33% and 5.45%.
Taken in the same sequence, the figures for `CN1CCN(CCCN2c3ccccc3Sc3ccc(C(F)(F)F)cc32)CC1.Cl.Cl` [TRIFLUOPERAZINE HYDROCHLORIDE] were 19.71% and 0.85%.
The like results for `C#C[C@]1(O)CC[C@H]2[C@@H]3CCc4cc(OC)ccc4[C@H]3CC[C@@]21C` [MESTRANOL] were, in that order, 8.43% and -2.89%.
Consider `CNCCCCOc1ccccc1Cc1ccccc1.Cl`, for which the Inhibition in the assay on Staphylococcus aureus was 10.88%; in the assay with Escherichia coli it was 6.1%.
As for `CC(C)Oc1ccc2c(=O)c(-c3ccccc3)coc2c1` [IPRIFLAVONE], the Inhibition in the assay with Staphylococcus aureus worked out at 16.93%; in the assay on Escherichia coli, 5.9%.
In the case of `CC1(C)S[C@@H]2[C@H](/N=C/N3CCCCCC3)C(=O)N2[C@H]1C(=O)O` [AMDINOCILLIN], the results for the Inhibition in the assay on Staphylococcus aureus and with Escherichia coli were 10.96% and 1.83%, respectively.
Taken in the same sequence, the figures for `CCCN1CCCC[C@H]1C(=O)Nc1c(C)cccc1C.Cl` [ROPIVACAINE HYDROCHLORIDE] were 13.36% and 1.04%.
In the case of `CCOC(=O)O[C@]1(C(=O)OCCl)CC[C@H]2[C@@H]3CCC4=CC(=O)C=C[C@]4(C)[C@H]3[C@@H](O)C[C@@]21C` [LOTEPREDNOL ETABONATE], the results for the Inhibition in the assay on Staphylococcus aureus and in the assay with Escherichia coli were -21.62% and 4.07%, respectively.
Turning to `CC(C[N+](C)(C)C)OC(N)=O.[Cl-]` (stereo not given) [BETHANECHOL CHLORIDE], the Inhibition in the assay with Staphylococcus aureus was 5.38%; in the assay on Escherichia coli it was -1.38%.
For `CC(C)c1ccc2c(c1)c(SC(C)(C)C)c(CC(C)(C)C(=O)O)n2Cc1ccc(Cl)cc1`, the Inhibition with Staphylococcus aureus stood at 10.09%; in the assay with Escherichia coli, 5.68%.
For the compound `Cl.Clc1ccccc1CN1CCc2sccc2C1` [TICLOPIDINE HYDROCHLORIDE], the Inhibition in the assay on Staphylococcus aureus was found to be 6.77%; in the assay on Escherichia coli, 1.84%.
On to `C=C1/C(=C\C=C2/CCC[C@]3(C)[C@@H]([C@H](C)CCCC(C)(C)O)CC[C@@H]23)C[C@@H](O)C[C@@H]1O` [CALCITRIOL], for which the results for the Inhibition with Staphylococcus aureus and in the assay on Escherichia coli were 3.12% and 7.51%, respectively.
Taken in the same sequence, the figures for `CCCN[C@H]1CCc2nc(N)sc2C1` [PRAMIPEXOLE] were -18.52% and 2.75%.
For the compound `CCC1(c2ccccc2)C(=O)NCNC1=O` [PRIMIDONE], the values for the Inhibition in the assay on Staphylococcus aureus and in the assay with Escherichia coli were 13.4% and 3.86%, respectively.
For the compound `CS(=O)(=O)O.Oc1ccc(C2CNCCc3c2cc(O)c(O)c3Cl)cc1` (stereo not given) [FENOLDOPAM MESYLATE], the Inhibition was 13.63% with Staphylococcus aureus and -0.49% with Escherichia coli.
The like results for `CCCC1O[C@@H]2C[C@H]3[C@@H]4CCC5=CC(=O)C=C[C@]5(C)[C@H]4[C@@H](O)C[C@]3(C)[C@]2(C(=O)CO)O1` (stereo not given in full) [BUDESONIDE] were, in that order, 6.99% and -1.42%.
With `CC1=C(/C=C/C(C)=C/C=C/C(C)=C\C(=O)O)C(C)(C)CCC1` [ISOTRETINOIN], the Inhibition is listed as 5.02% in the assay with Staphylococcus aureus and -1.2% in the assay with Escherichia coli.
As for `O=C1CCC(N2C(=O)c3ccccc3C2=O)C(=O)N1` (stereo not given) [THALIDOMIDE], the results for the Inhibition with Staphylococcus aureus and with Escherichia coli were 9.61% and -2.18%, respectively.
The like results for `NCC(=O)CCC(=O)O` [AMINOLEVULINIC ACID] were, in that order, 8.53% and 5.31%.
Regarding `CC[C@H]1OC(=O)[C@H](C)C(=O)[C@H](C)[C@@H](O[C@@H]2O[C@H](C)C[C@H](N(C)C)[C@H]2O)[C@](C)(OC)C[C@@H](C)C(=O)[C@H](C)[C@@H]2N(CCCCn3cnc(-c4cccnc4)c3)C(=O)O[C@@]21C`, the results for the Inhibition in the assay with Staphylococcus aureus and in the assay with Escherichia coli were 4.38% and 4.81%, respectively.
Taken in the same sequence, the figures for `CC(=O)CCCCn1cnc2c1c(=O)n(C)c(=O)n2C` [LOMIFYLLINE] were 12.49% and 5.02%.
Regarding `C[C@]12C=CC(=O)C=C1CC[C@@H]1[C@@H]2C(=O)C[C@@]2(C)[C@H]1CC[C@]2(O)C(=O)CO` [PREDNISONE], the Inhibition in the assay on Staphylococcus aureus worked out at 12.15%; in the assay with Escherichia coli it was 4.61%.
The like results for `C[C@@H](O)[C@H]1C(=O)N2C(C(=O)O)=C(S[C@@H]3CN[C@H](C(=O)N(C)C)C3)[C@H](C)[C@H]12` [MEROPENEM] were, in that order, -14.17% and 7.87%.
Taken in the same sequence, the figures for `Nc1ccc(S(=O)(=O)c2ccc(N)cc2)cc1` [DAPSONE] were -0.58% and 0.96%.
As to `O=C1[C@H](CC[C@H](O)c2ccc(F)cc2)[C@@H](c2ccc(O)cc2)N1c1ccc(F)cc1` [EZETIMIBE], the Inhibition in the assay with Staphylococcus aureus was 5.57%; in the assay with Escherichia coli, -0.7%.
In the case of `CC(C)[C@H](N)C(=O)OCCOCn1cnc2c(=O)nc(N)[nH]c21.Cl` [VALACYCLOVIR HYDROCHLORIDE], the Inhibition with Staphylococcus aureus is on record as 12.39%; in the assay on Escherichia coli, 2.88%.
With `CNNCc1ccc(C(=O)NC(C)C)cc1.Cl` [PROCARBAZINE HYDROCHLORIDE], the Inhibition with Staphylococcus aureus is on record as 12.92%; in the assay on Escherichia coli, -2.72%.
Turning to `CS(=O)(=O)c1ccc(-c2cc(Br)sc2-c2ccc(F)cc2)cc1` [DUP-697], the figures for the Inhibition in the assay on Staphylococcus aureus and in the assay with Escherichia coli were 14.13% and -0.37%, respectively.
With `Cc1onc(-c2ccccc2)c1-c1ccc(S(N)(=O)=O)cc1` [VALDECOXIB], the Inhibition in the assay on Staphylococcus aureus is reported as 10.74%; with Escherichia coli, 4.49%.
Regarding `COc1c2occc2cc2ccc(=O)oc12` [METHOXSALEN], the Inhibition is on record as 13.34% in the assay with Staphylococcus aureus and -6.11% in the assay on Escherichia coli.
For the compound `CCN(Cc1ccncc1)C(=O)C(CO)c1ccccc1` (stereo not given) [TROPICAMIDE], the Inhibition worked out at 7.97% in the assay with Staphylococcus aureus and 5.49% in the assay on Escherichia coli.
